# Bioassay records: PubChem BioAssay, several laboratories
# Calb FLC – C. albicans growth modulation with fluconazole | C. albicans CaCi-2 (fluconazole-resistant clinical isolate) + fluconazole, Alamar Blue growth, 48 h | growth inhibition, % (test concentration not listed) | hit rate 0.57% among 300,000 | AID 1979;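 active = growth inhibition above about 58% in most replicates, limit read from the data, passing the limit was not always enough; inconclusive = exactly half the replicates above a set limit; inactive = most replicates below a set limit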;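 also: all wells also contain fluconazole at 8 µg/ml as a sub-toxic cotreatment; 0% = median of DMSO wells and 100% = median of geldanamycin control wells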
# FAS TE block – blocks the thioesterase domain of human fatty acid synthase | P49327 | inhibition, % at 15 µM | recombinant FAS-TE, OMFH fluorogenic substrate, fluorescence endpoint | AID 602261 | hit rate 0.67% among 360,000;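 active = compounds whose normalised, plate-corrected inhibition of enzyme fluorescence in the single-dose primary screen is 50% or more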;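 also: 0% = DMSO with enzyme and 100% = substrate without enzyme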
# Target sequence (P49327 whole entry, looked up, the tested form may be a part): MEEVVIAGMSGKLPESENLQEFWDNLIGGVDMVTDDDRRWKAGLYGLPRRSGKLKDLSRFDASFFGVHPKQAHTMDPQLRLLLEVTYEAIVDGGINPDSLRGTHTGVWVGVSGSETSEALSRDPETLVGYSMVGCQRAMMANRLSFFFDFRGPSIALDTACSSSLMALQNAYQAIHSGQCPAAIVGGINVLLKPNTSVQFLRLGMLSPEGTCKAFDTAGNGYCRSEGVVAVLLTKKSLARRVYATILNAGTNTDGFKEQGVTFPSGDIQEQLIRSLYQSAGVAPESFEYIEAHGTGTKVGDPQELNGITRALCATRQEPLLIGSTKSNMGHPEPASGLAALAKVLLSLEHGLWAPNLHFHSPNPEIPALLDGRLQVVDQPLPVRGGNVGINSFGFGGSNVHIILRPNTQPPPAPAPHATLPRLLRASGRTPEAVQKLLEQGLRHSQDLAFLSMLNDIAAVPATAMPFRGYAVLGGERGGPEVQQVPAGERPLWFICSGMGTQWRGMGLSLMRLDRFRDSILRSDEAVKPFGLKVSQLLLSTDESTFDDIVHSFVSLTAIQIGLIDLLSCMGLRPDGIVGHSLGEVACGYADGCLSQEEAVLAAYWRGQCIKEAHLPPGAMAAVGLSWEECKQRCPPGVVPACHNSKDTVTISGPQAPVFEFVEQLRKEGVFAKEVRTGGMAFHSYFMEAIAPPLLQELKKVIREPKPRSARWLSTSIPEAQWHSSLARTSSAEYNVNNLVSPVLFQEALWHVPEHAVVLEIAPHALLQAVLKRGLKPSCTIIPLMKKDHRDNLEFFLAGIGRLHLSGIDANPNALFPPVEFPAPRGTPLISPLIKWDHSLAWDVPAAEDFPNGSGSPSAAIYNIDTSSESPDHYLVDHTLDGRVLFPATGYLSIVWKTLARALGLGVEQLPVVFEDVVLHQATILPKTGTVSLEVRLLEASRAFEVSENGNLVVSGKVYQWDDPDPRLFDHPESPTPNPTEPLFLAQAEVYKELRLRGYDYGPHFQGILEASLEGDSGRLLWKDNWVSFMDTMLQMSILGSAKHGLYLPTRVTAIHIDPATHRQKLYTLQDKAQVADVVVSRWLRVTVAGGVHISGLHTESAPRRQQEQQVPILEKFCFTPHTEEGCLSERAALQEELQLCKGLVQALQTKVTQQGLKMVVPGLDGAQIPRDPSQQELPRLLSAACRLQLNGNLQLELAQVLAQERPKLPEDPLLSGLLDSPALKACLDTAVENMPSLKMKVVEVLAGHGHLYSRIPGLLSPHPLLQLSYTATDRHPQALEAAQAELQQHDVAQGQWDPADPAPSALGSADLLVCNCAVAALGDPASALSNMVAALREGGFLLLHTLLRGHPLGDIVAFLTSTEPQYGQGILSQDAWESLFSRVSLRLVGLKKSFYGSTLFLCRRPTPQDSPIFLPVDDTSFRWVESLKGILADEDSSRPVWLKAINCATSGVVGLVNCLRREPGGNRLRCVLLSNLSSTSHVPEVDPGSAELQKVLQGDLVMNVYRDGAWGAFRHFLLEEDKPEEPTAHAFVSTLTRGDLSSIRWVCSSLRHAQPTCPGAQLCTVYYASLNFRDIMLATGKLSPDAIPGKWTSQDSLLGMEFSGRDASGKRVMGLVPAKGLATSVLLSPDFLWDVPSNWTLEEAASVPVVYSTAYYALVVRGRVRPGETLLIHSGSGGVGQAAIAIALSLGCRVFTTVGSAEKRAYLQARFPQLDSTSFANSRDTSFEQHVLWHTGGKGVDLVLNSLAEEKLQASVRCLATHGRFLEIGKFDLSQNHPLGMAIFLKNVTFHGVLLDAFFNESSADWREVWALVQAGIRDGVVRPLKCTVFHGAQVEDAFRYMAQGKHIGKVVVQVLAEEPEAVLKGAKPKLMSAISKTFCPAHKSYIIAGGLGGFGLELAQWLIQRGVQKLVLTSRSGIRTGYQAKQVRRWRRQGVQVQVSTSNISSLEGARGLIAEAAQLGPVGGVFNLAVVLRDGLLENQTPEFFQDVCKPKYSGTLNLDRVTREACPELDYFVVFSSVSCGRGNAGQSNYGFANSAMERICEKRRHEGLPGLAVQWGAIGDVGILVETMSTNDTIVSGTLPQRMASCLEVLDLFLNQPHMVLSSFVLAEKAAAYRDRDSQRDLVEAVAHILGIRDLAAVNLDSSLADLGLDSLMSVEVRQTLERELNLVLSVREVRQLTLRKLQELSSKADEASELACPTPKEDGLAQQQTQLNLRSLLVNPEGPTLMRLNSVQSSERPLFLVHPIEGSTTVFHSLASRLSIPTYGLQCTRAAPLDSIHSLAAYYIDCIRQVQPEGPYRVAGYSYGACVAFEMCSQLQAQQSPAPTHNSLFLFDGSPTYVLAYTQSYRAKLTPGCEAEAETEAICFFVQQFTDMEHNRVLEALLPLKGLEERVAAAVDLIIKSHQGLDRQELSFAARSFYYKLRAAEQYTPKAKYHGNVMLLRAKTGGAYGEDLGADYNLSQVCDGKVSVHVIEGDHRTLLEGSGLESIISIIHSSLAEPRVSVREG
# NadD inh – NadD (S. aureus) enzyme inhibition | purified NadD enzyme, colorimetric absorbance read-out | inhibition, % at 20 µM | hit rate 0.78% among 360,000 | AID 602399; in the data active = inhibition above about 26%
# ATG4B inhibitor – inhibitors of human ATG4B cysteine protease; Q9Y4P1; ATG4B cleavage of LC3-PLA2, NBD-HPC fluorescence, 1 h; inhibition, % at 8.33 µM; hit rate 0.51% among 340,000; AID 504462; in the data active = inhibition above about 40%
# SUMO Mot1 rescue – blocks SUMOylation pathway, rescuing yeast Mot1-301 growth. S. cerevisiae Mot1-301 growth rescue, ATP luminescence, 38.5C; percent above DMSO median, 100 means doubled. growth rescue, % at 18.8 µM. AID 2716. hit rate 1% among 320,000;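 active = every valid replicate shows activation above 250% relative to neutral control wells; inactive = the rest, any valid replicate at or below 250%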;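 also: OY570 slx delta 5 strain wells were the positive control but not used for scaling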
# Mot1 SUMO dose – inhibits SUMO pathway, affecting Mot1-301 yeast growth; shares compounds with SUMO Mot1 rescue; S. cerevisiae Mot1-301 galactose growth, ATP luminescence, 24 h; -100 = growth of slx-deleted rescue strain; growth activity, percent, % at 42 µM; 2,300 tested, under 10 active;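 active = Signal drops as the depositor expects, and the fitted half-maximal dose is no more than ten times the top valid tested dose; inconclusive = Poor fit, or a flat curve whose signal drops by 30% to 70%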;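 also: more negative values mean stronger growth rescue toward the control strain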
# Active calls of the source: *; u = inconclusive; x = not tested or not shown; + = active, no number. Sampled rows, rich in hits. Any-hit rate of the full collection: about 3.1%.
SMILES,Calb FLC,FAS TE block,NadD inh,ATG4B inhibitor,SUMO Mot1 rescue,Mot1 SUMO dose
COc1cc(SC)ccc1C(=O)Nc1cc(C)c(OCC(=O)N2CCOCC2)c(C)c1,-9,3,-2,-16,562*,0
CN(CC(=O)Nc1cccc(S(=O)(=O)NC2=NCCC2)c1)Cc1cccc(F)c1,x,-3,-3,-9,10,x
COc1cc(/C=N/NC(=S)NCc2ccco2)cc(OC)c1OC,-5,-1,-3,5,498*,-1
CC(C)(C)c1ccc(S(=O)(=O)NC(=O)C2(C)CCN2C(=O)Cc2ccccc2Cl)cc1 (configuration not stated),x,-8,-2,x,x,x
Cc1cc2c(c(=O)n1Cc1ccccn1)C(c1ccc3c(c1)OCO3)C(C#N)=C(N)O2 (configuration not stated),-8,8,5,-5,-6,x
COc1ccccc1NS(=O)(=O)c1ccc(C(=O)NCCCN2CCCC2=O)cc1,x,-4,-4,-8,-7,x
CCCCNS(=O)(=O)c1ccc(OC)cc1,2,-8,-5,-5,495*,0
COc1ccc(CN(C)CC(=O)Nc2cccc(S(=O)(=O)N3CCCC3)c2)cc1F,x,14,-4,-11,10,x
COc1ccc(CCNC(=O)CC2C(=O)NCCN2CC(C)(C)C)cc1 (configuration not stated),-8,-6,1,1,770*,0
CS(=O)(=O)Nc1ccccc1C(=O)NCCSCc1ccccc1,19,3,-5,1,523*,0
CCCCn1nnnc1C(c1ccccc1)N1CCN(c2cc(C)ccc2C)CC1 (configuration not stated),x,22,-1,x,x,x
CCC(C)c1ccccc1NC(=O)COC(=O)C1=COCCO1 (configuration not stated),-5,-3,-8,-10,-8,x
CCOC(=O)c1sc(NC(=O)CSc2n[nH]c(-c3ccccc3)n2)c(C#N)c1C,-1,-6,8,-6,472*,0
Cc1ccc(C(=O)c2ccccc2C(=O)Nc2ccccc2)cc1,7,-6,-5,-8,0,x
CN1CCN(CCC(=O)Nc2ccccc2Cl)CC1,30,-3,-5,5,-9,x
O=C(CSc1nccc(=O)[nH]1)c1cc2ccccc2o1,12,-6,1,-3,586*,0
Cc1ccc(C)c(OCC(=O)N/N=C/c2ccc(N3CCOCC3)cc2)c1,x,-2,2,x,x,x
CC(C)NC(=O)c1cc(-c2cccs2)nc2ccccc12,-32,-1,-5,-4,0,x
N#C/C(=C\c1ccc(O)c(O)c1)C(=O)Nc1ccccc1,x,5,-1,-1,369*,-1
Cc1nc2ccccc2n1Cc1ccccc1Br,22,-4,-2,-4,-21,x
Cc1nc(-c2cccc(S(=O)(=O)N3CCOCC3)c2)cs1,0,0,5,-11,730*,0
CCCNC(=O)COC(=O)CCC(=O)c1cccs1,-5,-8,0,1,422*,0
C=CC[C@H](CC(=O)N(CCO)Cc1ccccc1)C(=O)N[C@H](COC(=O)[C@@H](CC=C)CC(=O)OC(C)(C)C)c1ccccc1,x,23,-4,33,9,x
COc1ccc(C(=O)CSc2nnc3ccc(-c4ccccn4)nn23)cc1,6,-5,-4,-1,745*,1
O=C(O)c1cccc(Cn2c(Cl)c(/C=N/Nc3ccccc3)sc2=O)c1,26,2,5,28,279*,x
SMILES,Calb FLC,FAS TE block,NadD inh,ATG4B inhibitor,SUMO Mot1 rescue,Mot1 SUMO dose
Cc1c(Cl)c([N+](=O)[O-])nn1CCCC(=O)Nc1c(Cl)cccc1Cl,32,11,3,20,12,x
Cc1cccc(N2CN=c3s/c(=C\c4ccccn4)c(=O)n3C2)c1,2,5,9,-3,441*,0
CC(C)C(=O)NC(c1cccc([N+](=O)[O-])c1)c1ccc2cccnc2c1O (configuration not stated),6,9,1,-5,13,x
COc1ccc2cc3c(N)nn(C(=O)c4ccccc4Cl)c3nc2c1,14,37,-6,-9,501*,0
C[C@H](CO)N1C[C@H](C)[C@@H](CN(C)C(=O)NC2CCCCC2)Oc2c(NC(=O)Nc3ccc(C(F)(F)F)cc3)cccc2C1=O,x,85*,-5,-11,59,x
CC(C)(C)C(=O)Nc1ccc(C(=O)NCc2cccnc2)cc1,1,-3,1,-4,430*,0
COc1ccc([N+](=O)[O-])cc1N(CC(=O)NCCCOC(C)C)S(C)(=O)=O,3,-2,-4,-4,0,x
C=CCN1C(=O)/C(=C\c2ccc(Oc3nc(N4CCOCC4)nc(N4CCOCC4)n3)c(OC)c2)SC1=S,-5,27,2,-1,5,x
O=C(Nc1nnc(CSCc2ccc(F)cc2)s1)c1ccc([N+](=O)[O-])cc1,-13,-5,1,-6,-14,x
COC(=O)c1ccc(/C=N/NC(=O)C(=O)NCC2CCCO2)cc1 (configuration not stated),-2,-6,6,1,731*,1
COCCNC(=O)C1(C)CCCN(C(=O)c2ccc(C)c(F)c2)C1 (configuration not stated),x,-8,0,x,x,x
CNCCCOc1ccc(C(C)(C)c2ccccc2)cc1,-68,x,x,x,x,x
CC(=O)N1N=C(N)SC12CCCC2,-53,-4,-2,-5,+,0
Cc1cc(C)cc(N(CC(=O)NC2CCCC2)C(=O)CCC(=O)Nc2nc(C)cs2)c1,6,-3,-3,-7,0,x
[O-][n+]1c2ccccc2c2n1CCN1CCOC21c1ccc(Cl)cc1 (configuration not stated),x,-6,-10,3,33,x
CC(C)(C)OC(=O)NCc1n[nH]c(=S)n1C1CC1,0,-8,-4,-2,4,x
CCCCC/C=C\C/C=C\C/C=C\CCCCC(=O)O,x,6,10,17,-19,x
CC1CN(C(=O)c2cc([N+](=O)[O-])cc([N+](=O)[O-])c2)CC(C)O1 (configuration not stated),-15,-8,-2,0,+,1
CCN(Cc1ccc(O)cc1)CC1CCCN(CCc2cccc(F)c2)C1 (configuration not stated),-4,-2,-7,4,-5,x
COc1ccccc1CNC(=O)CCC(=O)Nc1nnc(C(C)C)s1,-19,-10,3,-1,928*,0
